According to PubChem BioAssay (EPA / NIEHS):
Activity calls are given as the source filed them. Rule for the calls: active = hit-call score of the fitted dose curve at least 0.9, where 1 is the maximum; inactive = score below 0.9.

Assays:
[1] = read-out: Macrophage colony-stimulating factor (MCSF), CSF1 (gene 1435); assay: BSK_hDFCGF_MCSF: BioMAP Diversity Plus: hDFCGF Assay for Macrophage colony-stimulating factor (MCSF) Biomarker Activity (AID 2283060); details: primary human foreskin fibroblasts; actives raise or lower the signal
Summary of the method: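 M-CSF levels, determined by ELISA, are taken at 24 h after dosing human skin fibroblasts. Responses in either direction are fitted with DMSO serving as the baseline.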

[2] = BSK_hDFCGF_SRB: Viability Assessment in the BioMAP Diversity Plus: hDFCGF Assay (AID 2283061); details: primary human foreskin fibroblasts;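 note: cells exposed to compound for 24 h before the read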
Summary of the method: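 Cells were dosed with test chemical, cultured 24 h, fixed with 10% TCA, then stained with 0.1% SRB and read at 560 nm. The fibroblasts were human foreskin primary cells, and DMSO served as baseline.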

[3] = read-out: TIMP metallopeptidase inhibitor 1 (TIMP1), TIMP1 (gene 7076); assay: BSK_hDFCGF_TIMP1: BioMAP Diversity Plus: hDFCGF Assay for TIMP metallopeptidase inhibitor 1 (TIMP1) Biomarker Activity (AID 2283062); details: primary human foreskin fibroblasts; actives raise or lower the signal
Summary of the method: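 Fibroblasts from human foreskin are treated with test chemical and harvested at 24 h. TIMP-1 is quantified by ELISA, and gain or loss of signal is scored against DMSO.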

[4] = read-out: Monokine induced gamma interferon (MIG), CXCL9 (gene 4283); assay: BSK_hDFCGF_MIG: BioMAP Diversity Plus: hDFCGF Assay for Monokine induced gamma interferon (MIG) Biomarker Activity (AID 2283063); details: primary human foreskin fibroblasts; actives raise or lower the signal
Summary of the method: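 MIG signal, determined by ELISA, reflects 24 h chemical exposure of human skin primary fibroblasts. DMSO serves as negative control and baseline.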

[5] = read-out: Matrix Metallopeptidase 1 (MMP1), MMP1 (gene 4312); assay: BSK_hDFCGF_MMP1: BioMAP Diversity Plus: hDFCGF Assay for Matrix Metallopeptidase 1 (MMP1) Biomarker Activity (AID 2283064); details: primary human foreskin fibroblasts; actives raise or lower the signal
Summary of the method: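 Primary human foreskin fibroblasts in the hDFCGF system were dosed with test chemical, and MMP1 was measured by ELISA 24 h later. Values come from bidirectional curve fitting against the DMSO baseline.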

[6] = read-out: Vascular cell adhesion molecule 1 (VCAM1), VCAM1 (gene 7412); assay: BSK_hDFCGF_VCAM1: BioMAP Diversity Plus: hDFCGF Assay for Vascular cell adhesion molecule 1 (VCAM1) Biomarker Activity (AID 2283065); details: primary human foreskin fibroblasts; actives raise or lower the signal;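 for AC50: VCAM-1 protein level quantified by ELISA after 24 h chemical exposure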
Summary of the method: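 Cells are dosed, cultured for 24 h, then VCAM-1 is quantified by ELISA; signal increases and decreases are both fitted relative to DMSO.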

[7] = read-out: Plasminogen activator inhibitor-1 (PAI1), SERPINE1 (gene 5054); assay: BSK_hDFCGF_PAI1: BioMAP Diversity Plus: hDFCGF Assay for Plasminogen activator inhibitor-1 (PAI1) Biomarker Activity (AID 2283066); details: primary human foreskin fibroblasts; actives raise or lower the signal
Summary of the method: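 Human foreskin fibroblasts in the hDFCGF system were dosed with compound for 24 h; PAI-1 was quantified by ELISA. Bidirectional curve fitting used DMSO as negative control and baseline.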

[8] = read-out: Interferon-gamma inducible Protein 10 (IP10), CXCL10 (gene 3627); assay: BSK_KF3CT_IP10: BioMAP Diversity Plus: KF3CT Assay for Interferon-gamma inducible Protein 10 (IP10) Biomarker Activity (AID 2283068); details: primary human keratinocytes with fibroblasts; actives raise or lower the signal
Summary of the method: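 ELISA read-out of IP-10 after 24 h chemical dosing of human skin primary co-culture (keratinocytes, foreskin fibroblasts). Gain or loss of signal relative to DMSO, bidirectional curve fit.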

[9] = BSK_KF3CT_SRB: Viability Assessment in the BioMAP Diversity Plus: KF3CT Assay (AID 2283069); details: primary human keratinocytes with fibroblasts
Summary of the method: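 Human primary keratinocyte plus foreskin fibroblast co-culture exposed to chemicals for 24 h. Total protein measured by 0.1% sulforhodamine B staining after 10% TCA fixation, read at 560 nm; bidirectional fitting versus DMSO baseline.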

[10] = read-out: Interleukin-1 alpha (IL1a), IL1A (gene 3552); assay: BSK_KF3CT_IL1a: BioMAP Diversity Plus: KF3CT Assay for Interleukin-1 alpha (IL1a) Biomarker Activity (AID 2283070); details: primary human keratinocytes with fibroblasts; actives raise or lower the signal
Summary of the method: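 Human keratinocyte plus foreskin fibroblast primary co-culture, sampled 24 h after chemical dosing. IL-1a measured by ELISA; responses fitted bidirectionally against DMSO baseline (negative control), so gain or loss of signal both count.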

[11] = read-out: TIMP metallopeptidase inhibitor 2 (TIMP2), TIMP2 (gene 7077); assay: BSK_KF3CT_TIMP2: BioMAP Diversity Plus: KF3CT Assay for TIMP metallopeptidase inhibitor 2 (TIMP2) Biomarker Activity (AID 2283071); details: primary human keratinocytes with fibroblasts; actives raise or lower the signal
Summary of the method: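 Human primary keratinocyte/foreskin fibroblast co-culture dosed with chemical and sampled at 24 h. TIMP-2 levels quantified by ELISA; bidirectional fitting against DMSO negative control as baseline.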

[12] = read-out: Transforming growth factor beta 1 (TGFb1), TGFB1 (gene 7040); assay: BSK_KF3CT_TGFb1: BioMAP Diversity Plus: KF3CT Assay for Transforming growth factor beta 1 (TGFb1) Biomarker Activity (AID 2283072); details: primary human keratinocytes with fibroblasts; actives raise or lower the signal
Summary of the method: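 Human keratinocyte plus foreskin fibroblast primary co-culture, dosed with chemical for 24 h. TGF-b1 quantified by ELISA. Activity fitted bidirectionally against DMSO negative control as baseline.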

[13] = read-out: C-C motif chemokine 2 (Homo sapiens) (UniProt P13500); assay: BSK_KF3CT_MCP1: BioMAP Diversity Plus: KF3CT Assay for Monocyte Chemoattractant Protein 1 (MCP1/CCL2) Biomarker Activity (AID 2283073); details: primary human keratinocytes with fibroblasts; actives raise or lower the signal
Summary of the method: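 Keratinocytes and foreskin fibroblasts were co-cultured, dosed with chemical, and sampled 24 h later. MCP-1 was quantified by ELISA, and the endpoint was analyzed with bidirectional fitting using DMSO as negative control.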

[14] = read-out: Matrix Metallopeptidase 9 (MMP9), MMP9 (gene 4318); assay: BSK_KF3CT_MMP9: BioMAP Diversity Plus: KF3CT Assay for Matrix Metallopeptidase 9 (MMP9) Biomarker Activity (AID 2283074); details: primary human keratinocytes with fibroblasts; actives raise or lower the signal;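 for AC50: MMP9 protein level quantified by ELISA in the co-culture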
Summary of the method: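 Keratinocyte plus foreskin fibroblast human primary skin co-culture was dosed with chemical and MMP-9 was quantified by ELISA 24 h later. Bidirectional curve fitting used DMSO as negative control and activity baseline.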

[15] = read-out: urokinase plasminogen activator (uPA), PLAU (gene 5328); assay: BSK_KF3CT_uPA: BioMAP Diversity Plus: KF3CT Assay for urokinase plasminogen activator (uPA) Biomarker Activity (AID 2283075); details: primary human keratinocytes with fibroblasts; actives raise or lower the signal
Summary of the method: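 Human keratinocyte plus foreskin fibroblast primary co-culture exposed to chemical for 24 h. uPA levels were quantified by ELISA, and activity was fitted bidirectionally against a DMSO negative-control baseline.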

CD40, CD40 (gene 958) = assay: BSK_LPS_CD40: BioMAP Diversity Plus: LPS Assay for CD40 Biomarker Activity (AID 2283076); details: primary human HUVEC with PBMC; actives raise or lower the signal
Summary of the method: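 CD40 signal, measured by ELISA, is fitted in both directions relative to DMSO vehicle. The system is an LPS-driven human vascular primary co-culture of endothelial cells and PBMC, sampled 24 h after compound addition.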

[16] = read-out: Interleukin-8 (IL8), CXCL8 (gene 3576); assay: BSK_LPS_IL8: BioMAP Diversity Plus: LPS Assay for Interleukin-8 (IL8) Biomarker Activity (AID 2283078); details: primary human HUVEC with PBMC; actives raise or lower the signal
Summary of the method: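 Endothelial cells and PBMC from human donors are co-cultured, treated with chemicals and LPS, then assayed for IL-8 by ELISA after 24 h. Parallel SRB staining (0.1% SRB after 10% TCA fixation, 560 nm) flags cytotoxicity.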

[17] = BSK_LPS_SRB: Viability Assessment in the BioMAP Diversity Plus: LPS Assay (AID 2283079); details: primary human HUVEC with PBMC;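 note: total protein by sulforhodamine B absorbance as a cytotoxicity measure; measured one day after compound addition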
Summary of the method: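 Overt cytotoxicity was gauged by sulforhodamine B total-protein staining in a primary human vascular endothelial and mononuclear cell co-culture 24 h post-dosing. Activity was fitted in both directions relative to DMSO.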

[18] = read-out: E-selectin (Homo sapiens) (UniProt P16581); assay: BSK_LPS_Eselectin: BioMAP Diversity Plus: LPS Assay for Eselectin Biomarker Activity (AID 2283077); details: primary human HUVEC with PBMC; actives raise or lower the signal
Summary of the method: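 Signal of E-selectin, detected by ELISA, served as the endpoint; cells were umbilical vein endothelium with PBMC, read 24 h after treatment. DMSO defined baseline, and both increases and decreases were fitted.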

[19] = read-out: Intercellular Adhesion Molecule 1 (ICAM1), ICAM1 (gene 3383); assay: BSK_KF3CT_ICAM1: BioMAP Diversity Plus: KF3CT Assay for Intercellular Adhesion Molecule 1 (ICAM1) Biomarker Activity (AID 2283067); details: primary human keratinocytes with fibroblasts; actives raise or lower the signal
Summary of the method: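 Dose the keratinocyte/fibroblast co-culture, wait 24 h, measure ICAM-1 by ELISA, then fit increases or decreases against DMSO. Cytotoxicity is checked in parallel cultures by SRB total-protein staining.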

Measured: AC50

Sequence of E-selectin (Homo sapiens) (P16581 whole entry, looked up): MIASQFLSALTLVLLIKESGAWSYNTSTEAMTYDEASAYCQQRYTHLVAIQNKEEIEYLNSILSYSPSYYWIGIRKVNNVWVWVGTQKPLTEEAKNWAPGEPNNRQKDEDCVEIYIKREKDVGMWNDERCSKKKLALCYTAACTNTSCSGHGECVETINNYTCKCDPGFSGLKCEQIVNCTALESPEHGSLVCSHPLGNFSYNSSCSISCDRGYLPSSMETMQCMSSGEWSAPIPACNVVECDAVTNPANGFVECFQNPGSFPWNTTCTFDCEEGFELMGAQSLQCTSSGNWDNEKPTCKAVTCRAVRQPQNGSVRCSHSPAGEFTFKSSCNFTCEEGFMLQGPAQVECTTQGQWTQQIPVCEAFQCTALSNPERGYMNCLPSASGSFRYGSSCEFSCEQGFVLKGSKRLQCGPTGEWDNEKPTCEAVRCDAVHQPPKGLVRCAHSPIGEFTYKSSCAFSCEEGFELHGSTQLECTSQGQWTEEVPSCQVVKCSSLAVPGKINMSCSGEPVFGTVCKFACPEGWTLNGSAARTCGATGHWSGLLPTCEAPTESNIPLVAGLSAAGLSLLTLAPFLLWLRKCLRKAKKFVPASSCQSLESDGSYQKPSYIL

C#CCC1=C(C)C(OC(=O)C2C(C=C(C)C)C2(C)C)CC1=O (stereo unspecified)
active: [1] 29.2 µM | [2] 33.3 µM | [4] 37 µM | [5] 31.6 µM | [6] 34.8 µM | [7] 32 µM | [9] 22.3 µM | CD40, CD40 (gene 958) 20 µM | [16] 26.7 µM | [17] 29.1 µM
inactive: [3] | [8] | [10] | [11] | [12] | [13] | [14] | [15]

CCOP(=S)(OCC)Oc1cc(C)nc(C(C)C)n1
not listed: [19]
inactive: all other assays above

CC[C@H](C)[C@H]1O[C@]2(C=C[C@@H]1C)C[C@@H]1C[C@@H](C/C=C(\C)[C@@H](O[C@H]3C[C@H](OC)[C@@H](O[C@H]4C[C@H](OC)[C@@H](NC)[C@H](C)O4)[C@H](C)O3)[C@@H](C)/C=C/C=C3\CO[C@@H]4[C@H](O)C(C)=C[C@@H](C(=O)O1)[C@]34O)O2
active: [1] 2.85 µM | [2] 3.85 µM | [3] 4.4 µM | [4] 5.27 µM | [5] 6.78 µM | [6] 4.8 µM | [7] 2.08 µM | [19] 9.03 µM | [8] 8.17 µM | [9] 6.31 µM | [10] 5.84 µM | [11] 8.99 µM | [12] 10.8 µM | [13] 7.96 µM | [14] 6.21 µM | [15] 9.27 µM | CD40, CD40 (gene 958) 1.86 µM | [18] 5.98 µM | [16] 5.57 µM | [17] 5.52 µM

COP(=O)(OC)OC(Br)C(Cl)(Cl)Br (stereo unspecified)
active: [1] 16.4 µM | [2] 20 µM | [3] 15.7 µM | [4] 17.5 µM | [5] 32.7 µM | [6] 13.4 µM | [7] 30.1 µM | [8] 30 µM | [9] 26.1 µM | [10] 27.1 µM | [11] 31.3 µM | [12] 32.3 µM | [13] 31.1 µM | [14] 30.4 µM | [15] 36.9 µM | CD40, CD40 (gene 958) 19.4 µM | [16] 30.8 µM | [17] 26 µM

CCC(=O)Nc1ccc(Cl)c(Cl)c1
not listed: [4] | [19]
inactive: all other assays above

CCc1cnc(C2=NC(C)(C(C)C)C(=O)N2)c(C(=O)O)c1 (stereo unspecified)
not listed: [4] | [18]
inactive: all other assays above
